Test [1] concerns the target Bile acid receptor (Homo sapiens) (UniProt Q96RI1). The test is described as follows: qHTS assay for small molecule agonists of farnesoid X receptor signaling (AID 588527).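 Note: 0% = vehicle basal and 100% = reference agonist.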 Particulars: HEK293T FXR-UAS-bla, beta-lactamase ratio, 16 h; stronger effect = higher value. Summed up:
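Quantitative HTS used FXR-UAS-bla HEK293T cells with 16 h compound incubation at 37 C. EC50 values came from concentration-response curves normalized to chenodeoxycholic acid.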
Background: Quantitative high-throughput screening tests each substance at several concentrations.

Test [2] has as its target Peroxisome proliferator-activated receptor delta (Homo sapiens) (UniProt Q03181). The test is described as follows: qHTS assay for small molecule agonists of peroxisome proliferator-activated receptor delta signaling (AID 588534).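 Note: 0% = DMSO basal wells and 100% = positive control agonist at 10 µM.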 In a few lines: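 Cell-based beta-lactamase reporter assay run in agonist mode: cells seeded and incubated 5 hrs at 37 C, compounds added and incubated 18 hrs at 37 C. CCF4 dye fluorescence read after 2 hrs at RT; EC50 and efficacy from Hill fits.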

A short description of test [3]: Primary qHTS for Huh7 cytotoxicity: counterscreen for inhibitors of MERS-S pseudotyped particle cell entry (AID 1479147). Particulars: outcome: dose series up to 57.1 µM unless noted.
A short description of test [4]: Primary qHTS for inhibitors of MERS-S pseudo-typed particle cell entry (AID 1479149). Note: nearly all actives have a fitted effect of over 60% in size. Particulars: outcome: dose series up to 57.1 µM unless noted.
Test [5] can be described thus: Primary qHTS for Vero E6 cytotoxicity: counterscreen for inhibitors of SARS-S pseudo-typed particle cell entry (AID 1479150). The settings on record: outcome: dose series up to 57.1 µM unless noted.
Test [6] can be described thus: Cytotoxicity counterscreen for inhibitors of SARS-CoV-2 cell entry (AID 1645845). Note: nearly all actives have a fitted effect of over 50% in size. The settings on record: outcome: dose series up to 57.1 µM unless noted. Summed up: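 HEK293-ACE2 cells (Expi293F stably expressing human ACE2) seeded overnight, then compound for 1 h plus 48 h at 37C. Viability as ATP content by luminescence; normalized to wells with cells and media-only wells.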
(In general: The purpose of a counterscreen is to sort out artefacts and off-target activity.)

The nature of test [7]: Primary qHTS to identify inhibitors of SARS-CoV-2 cell entry (AID 1645846). Note: nearly all actives have a fitted effect of over 45% in size. The settings on record: SARS-CoV-2 pseudovirus cell entry assay, luminescence; activity change, negative = inhibition: at 57.1 µM (top of the series) unless noted. Summed up: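 Data are normalized to wells receiving SARS-CoV-2-S pseudoparticles and those given bald particles. Entry signal was luciferase luminescence in stable hACE2 Expi293F cells, 48 hr post-infection, after 1 hr compound pretreatment.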

These results are taken from PubChem BioAssay (NCATS).

Inconclusive results are not listed. The source made the active and inactive calls. Calls come from the whole dose curve.

Bile acid receptor (Homo sapiens), sequence (Q96RI1 whole entry, looked up): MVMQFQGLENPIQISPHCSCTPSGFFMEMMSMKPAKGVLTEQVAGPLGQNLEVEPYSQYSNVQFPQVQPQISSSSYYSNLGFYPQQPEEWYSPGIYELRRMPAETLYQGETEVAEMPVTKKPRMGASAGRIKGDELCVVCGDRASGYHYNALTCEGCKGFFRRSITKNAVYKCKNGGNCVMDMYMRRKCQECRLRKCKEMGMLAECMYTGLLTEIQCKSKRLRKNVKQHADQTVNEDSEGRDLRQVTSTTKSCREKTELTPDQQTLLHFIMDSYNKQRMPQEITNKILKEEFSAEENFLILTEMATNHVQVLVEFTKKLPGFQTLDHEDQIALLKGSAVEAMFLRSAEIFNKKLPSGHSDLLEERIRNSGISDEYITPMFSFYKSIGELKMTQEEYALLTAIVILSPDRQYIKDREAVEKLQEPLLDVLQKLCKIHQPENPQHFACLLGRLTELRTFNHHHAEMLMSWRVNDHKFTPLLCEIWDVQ
Peroxisome proliferator-activated receptor delta (Homo sapiens), sequence (Q03181 whole entry, looked up): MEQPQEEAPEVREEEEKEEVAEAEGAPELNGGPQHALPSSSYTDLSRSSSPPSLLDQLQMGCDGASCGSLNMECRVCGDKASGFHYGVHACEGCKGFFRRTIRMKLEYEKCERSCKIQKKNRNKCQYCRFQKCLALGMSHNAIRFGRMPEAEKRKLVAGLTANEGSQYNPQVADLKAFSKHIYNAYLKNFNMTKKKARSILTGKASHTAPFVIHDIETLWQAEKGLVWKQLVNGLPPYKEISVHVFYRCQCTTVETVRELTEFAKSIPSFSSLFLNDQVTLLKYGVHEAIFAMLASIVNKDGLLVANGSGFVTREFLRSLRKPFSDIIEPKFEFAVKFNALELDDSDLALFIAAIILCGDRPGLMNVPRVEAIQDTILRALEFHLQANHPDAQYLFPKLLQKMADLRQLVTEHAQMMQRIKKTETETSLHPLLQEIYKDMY

Regarding `O=S(=O)(O)c1ccccc1`, the activation in test [1] was 0.473% (inactive). Besides, the outcome in test [2] was inactive. Besides, the Potency entry in test [3], in test [4], in test [5] and in test [6] was “inactive” in each case. In addition, in test [7], the activity change, negative = inhibition is -15.3%.
Consider `CS(=O)(=O)OCCCNCCCOS(C)(=O)=O`, for which the Potency result in test [3], in test [4], in test [5] and in test [6] was “inactive” in each case. Moreover, the activity change, negative = inhibition in test [7] is -19.8%.
